“And” between values parts separate entries of the source, which are not always exact repeats. Equal values may be shown once. Inconclusive results are not listed. A structure can be active in one record and inactive in another. The source made the active and inactive calls. Calls follow the shape of the dose curve; as a rule, active = well fitted curve in the direction sought with a large enough effect; inconclusive = small, poorly fitted or top-dose-only effect, or another doubt; inactive = no such curve, though single readings can be large; an effect the other way counts as inactive or inconclusive.
Key:
SC27B = assay: qHTS profiling for inhibitors of Plasmodium falciparum proliferation (AID 504749); also: nearly all actives have a fitted effect of over 60% in size; also: potency is read from the fitted curve at half-maximal effect; conditions: P. falciparum in erythrocytes, SYBR Green DNA, 72 h; series mostly up to 28.7 µM
Method in brief: (§1)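 Infected RBCs, 0.3% parasitemia/2.5% Hct final; cpd 72 h, 37 C, 5% CO2; lysis buffer with saponin/triton/SYBR Green I, o/n RT dark; FI 485/535; norm. to artemisinin (0.29 uM) and DMSO.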

TAB109 = assay: as above; conditions: P. falciparum in erythrocytes, SYBR Green DNA, 72 h; series mostly up to 28.7 µM
Method in brief: as §1

TAB113 = assay: as above; conditions: P. falciparum in erythrocytes, SYBR Green DNA, 72 h; series mostly up to 28.7 µM
Method in brief: as §1

TAB165 = assay: as above; conditions: P. falciparum in erythrocytes, SYBR Green DNA, 72 h; series mostly up to 28.7 µM
Method in brief: as §1

W2 = assay: as above; conditions: P. falciparum in erythrocytes, SYBR Green DNA, 72 h; series mostly up to 28.7 µM
Method in brief: as §1

CRL-7250 = normal cell line; assay: Cytotoxic Profiling of Annotated Libraries Using Quantitative High-Throughput Screening (AID 1296008); conditions: Five cell lines viability, CellTiter-Glo ATP luminescence, 48-72 h; max response: stronger effect = lower value; also: nearly all actives have a fitted effect of over 60% in size; also: potency is read from the fitted curve at half-maximal effect; as to max response: % is scaled to controls: 0 for no effect and ±100 for the full control effect
Method in brief: (§2)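 Cytotoxicity was measured as CellTiter-Glo ATP luminescence, read after 10 min at room temperature. Compound treatment of the cells lasted 48 or 72 hr at 37 degrees Celsius in a qHTS format.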

HEK293 = assay: as above; conditions: Five cell lines viability, CellTiter-Glo ATP luminescence, 48-72 h; max response: stronger effect = lower value
Method in brief: as §2

HaCat [1] = assay: as above; conditions: Five cell lines viability, CellTiter-Glo ATP luminescence, 48-72 h; max response: stronger effect = lower value
Method in brief: as §2

KB-3-1 = assay: as above; conditions: Five cell lines viability, CellTiter-Glo ATP luminescence, 48-72 h; max response: stronger effect = lower value
Method in brief: as §2

NIH3T3 [2] = assay: as above; conditions: Five cell lines viability, CellTiter-Glo ATP luminescence, 48-72 h; max response: stronger effect = lower value
Method in brief: as §2

HACAT [3] = assay: qHTS assay to identify novel small-molecules to repurpose for Merkel cell carcinoma treatment (AID 1296009); conditions: MCC and control cell lines, CellTiter-Glo viability, 72 h; series mostly up to 44.8 µM; also: nearly all actives have a fitted effect of over 60% in size; also: potency is read from the fitted curve at half-maximal effect
Method in brief: (§3)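 72 hr, 37 degree celsius; NPC 8-pt / MIPE 11-pt dose response; compound pinned in DMSO; CellTiter-Glo, 10 min RT, luminescence; normalized to no-cell and DMSO controls.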

HEK293T = assay: as above; conditions: MCC and control cell lines, CellTiter-Glo viability, 72 h; at 44.8 µM (top of the series) unless noted
Method in brief: as §3

MCC-13 = assay: as above; conditions: MCC and control cell lines, CellTiter-Glo viability, 72 h; series mostly up to 46 µM
Method in brief: as §3

MCC-26 = assay: as above; conditions: MCC and control cell lines, CellTiter-Glo viability, 72 h; series mostly up to 46 µM
Method in brief: as §3

MKL-1 = assay: as above; conditions: MCC and control cell lines, CellTiter-Glo viability, 72 h; series mostly up to 46 µM
Method in brief: as §3

MKL-2 = assay: as above; conditions: MCC and control cell lines, CellTiter-Glo viability, 72 h; series mostly up to 46 µM
Method in brief: as §3

UISO = assay: as above; conditions: MCC and control cell lines, CellTiter-Glo viability, 72 h; series mostly up to 46 µM
Method in brief: as §3

WaGa = assay: as above; conditions: MCC and control cell lines, CellTiter-Glo viability, 72 h; series mostly up to 46 µM
Method in brief: as §3

C33A = assay: Primary qHTS to identify gynecologic anti-cancer compounds using libraries of approved drugs and bioactive compounds (AID 1345084); conditions: Gynecologic cancer cell panel viability, ATPlite luminescence, 48 h; series mostly up to 57.5 µM; also: % is scaled to controls: 0 for no effect and ±100 for the full control effect; nearly all actives have a fitted effect of over 55% in size
Method in brief: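 48 h compound exposure at 37 C, 5% CO2; five-point qHTS. ATPlite luminescence readout of cell ATP.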

NIH3T3 [4] = assay: qHTS assay to identify novel small-molecules to repurpose for Merkel cell carcinoma treatment (AID 1296009); conditions: MCC and control cell lines, CellTiter-Glo viability, 72 h; series mostly up to 44.8 µM; also: nearly all actives have a fitted effect of over 60% in size; also: potency is read from the fitted curve at half-maximal effect
Method in brief: as §3

CN(C)C(=N)N=C(N)N
inactive: Potency (SC27B) | Potency (TAB109) | Potency (TAB113) | Potency (TAB165) | Potency (W2) | outcome (CRL-7250) | max response (HEK293) 2.32% | outcome (HEK293) | outcome (HaCat [1]) | max response (KB-3-1) -1.82% and 7.62% | max response (NIH3T3 [2]) -1.85% and 1.26% | outcome (HACAT [3]) | outcome (HEK293T) | Potency (MCC-13) | Potency (MCC-26) | Potency (MKL-1) | Potency (MKL-2) | Potency (UISO) | Potency (WaGa) | Potency (C33A)

COc1ccc2c(c1)c(CC(=O)O)c(C)n2C(=O)c1ccc(Cl)cc1
inactive: outcome (CRL-7250) | max response (HEK293) -16.4% | outcome (HEK293) | max response (HaCat [1]) -5.33% | outcome (HaCat [1]) | max response (KB-3-1) 0.589% and -8.59% | max response (NIH3T3 [2]) -1.64% and 1.2% | outcome (HACAT [3]) | outcome (HEK293T) | Potency (MCC-13) | Potency (MCC-26) | Potency (MKL-1) | Potency (MKL-2) | Potency (UISO) | Potency (WaGa) | Potency (C33A)

NCCc1cnc[nH]1
inactive: Potency (SC27B) | Potency (TAB109) | Potency (TAB113) | Potency (TAB165) | Potency (W2) | outcome (CRL-7250) | max response (HEK293) 4.08% | outcome (HEK293) | max response (HaCat [1]) -11% and 1.72% | max response (KB-3-1) -8.33% | outcome (KB-3-1) | max response (NIH3T3 [2]) -6.9% | outcome (NIH3T3 [2]) | outcome (HEK293T) | Potency (MCC-13) | Potency (MCC-26) | Potency (MKL-1) | Potency (MKL-2) | outcome (NIH3T3 [4]) | Potency (UISO) | Potency (WaGa) | Potency (C33A)

CC1COc2c(N3CCN(C)CC3)c(F)cc3c(=O)c(C(=O)O)cn1c23 (stereo not drawn)
inactive: max response (CRL-7250) 1.02% | outcome (CRL-7250) | max response (HEK293) -5.36% | outcome (HEK293) | outcome (HaCat [1]) | max response (KB-3-1) 21.2% | outcome (KB-3-1) | max response (NIH3T3 [2]) -0.0145% | outcome (NIH3T3 [2]) | outcome (HACAT [3]) | outcome (HEK293T) | Potency (MCC-13) | Potency (MCC-26) | Potency (MKL-1) | Potency (MKL-2) | outcome (NIH3T3 [4]) | Potency (UISO) | Potency (WaGa) | Potency (C33A)

NS(=O)(=O)c1cc2c(cc1Cl)NCNS2(=O)=O
inactive: Potency (SC27B) | Potency (TAB109) | Potency (TAB113) | Potency (TAB165) | Potency (W2) | outcome (CRL-7250) | outcome (HEK293) | max response (HaCat [1]) 0.753% | outcome (HaCat [1]) | max response (KB-3-1) 23% and 9.86% | max response (NIH3T3 [2]) -2.86% and -1.17% | outcome (HACAT [3]) | outcome (HEK293T) | Potency (MCC-13) | Potency (MCC-26) | Potency (MKL-1) | Potency (MKL-2) | Potency (UISO) | Potency (WaGa) | Potency (C33A)

CN1CCC(=C2c3ccccc3C=Cc3ccccc32)CC1
active: Potency (HEK293) 10.6 µM | Potency (MKL-2) 16.8 µM | Potency (WaGa) 26.6 µM
inactive: Potency (SC27B) | Potency (TAB109) | Potency (TAB113) | Potency (TAB165) | outcome (CRL-7250) | max response (HaCat [1]) -1.05% | outcome (HaCat [1]) | max response (KB-3-1) 25.1% and -12.3% | max response (NIH3T3 [2]) -0.507% | outcome (NIH3T3 [2]) | outcome (HACAT [3]) | Potency (MCC-13) | Potency (MCC-26) | Potency (MKL-1) | outcome (NIH3T3 [4]) | Potency (UISO) | Potency (C33A)

CCOC(=O)Nc1ccc(NCc2ccc(F)cc2)nc1N
active: Potency (SC27B) 10 µM | Potency (TAB109) 10 µM | Potency (TAB113) 11.2 µM | Potency (TAB165) 10 µM | Potency (W2) 3.79 µM
21.1 µM (active) and inactive: Potency (WaGa)
inactive: max response (CRL-7250) -7.5% and -7.01% | max response (HEK293) -4.26% | max response (HaCat [1]) -2.04% and -3.24% | max response (KB-3-1) -2.17% and -13.9% and -5.9% | max response (NIH3T3 [2]) 4.91% | outcome (NIH3T3 [2]) | Potency (MCC-13) | Potency (MCC-26) | Potency (MKL-1) | Potency (MKL-2) | outcome (NIH3T3 [4]) | Potency (UISO)

CN1C(C(=O)Nc2ccccn2)=C(O)c2ccccc2S1(=O)=O
inactive and 10.5 µM (active): Potency (MKL-1)
inactive and 16.6 µM (active): Potency (WaGa)
inactive: Potency (SC27B) | Potency (TAB109) | Potency (TAB113) | Potency (TAB165) | Potency (W2) | max response (CRL-7250) -1.73% and 2.62% | max response (HEK293) 3.98% | max response (HaCat [1]) 0.638% and -49.2% | max response (KB-3-1) -1.54% and -11.4% | max response (NIH3T3 [2]) 1.34% | Potency (MCC-13) | Potency (MCC-26) | Potency (MKL-2) | Potency (UISO) | Potency (C33A)

CN1CCN(C2=Nc3cc(Cl)ccc3Nc3ccccc32)CC1
active: Potency (HEK293) 13.3 µM
inactive: max response (CRL-7250) -7.49% and -17.9% | max response (HaCat [1]) 2.26% | max response (KB-3-1) 6.37% | outcome (NIH3T3 [2]) | Potency (MCC-13) | Potency (MCC-26) | Potency (MKL-1) | Potency (MKL-2) | outcome (NIH3T3 [4]) | Potency (UISO) | Potency (WaGa) | Potency (C33A)

Clc1ccc(C(c2ccccc2Cl)C(Cl)Cl)cc1 (stereo not drawn)
inactive: Potency (SC27B) | Potency (TAB109) | Potency (TAB113) | Potency (TAB165) | max response (CRL-7250) -3.27% | max response (HEK293) -1.26% | max response (HaCat [1]) -1.22% | outcome (HaCat [1]) | max response (KB-3-1) -10.1% and -1.61% | max response (NIH3T3 [2]) -2.6% and -1.15% | outcome (HACAT [3]) | Potency (MCC-13) | Potency (MCC-26) | Potency (MKL-1) | Potency (MKL-2) | Potency (UISO) | Potency (WaGa) | Potency (C33A)

Reference: PubChem BioAssay (NCATS)
